Test results taken from the supplement of paper PMC12645437, “Orthogonal IMiD-Degron Pairs Induce Selective Protein Degradation in Cells” (ACS Chemical Biology, 2025).
The full ranking holds about 8,300 sequences; the median of “log2 fold change of degron read counts, EGFP-low vs EGFP+ sorted cells (limma voom), compound-induced degradation” is about -1.1, and the highest 2% start at about 3.2. The sample as a whole holds a higher share of the highest values than the screen did.

Target: T1, CRBN, Q96SW2
T1 chain: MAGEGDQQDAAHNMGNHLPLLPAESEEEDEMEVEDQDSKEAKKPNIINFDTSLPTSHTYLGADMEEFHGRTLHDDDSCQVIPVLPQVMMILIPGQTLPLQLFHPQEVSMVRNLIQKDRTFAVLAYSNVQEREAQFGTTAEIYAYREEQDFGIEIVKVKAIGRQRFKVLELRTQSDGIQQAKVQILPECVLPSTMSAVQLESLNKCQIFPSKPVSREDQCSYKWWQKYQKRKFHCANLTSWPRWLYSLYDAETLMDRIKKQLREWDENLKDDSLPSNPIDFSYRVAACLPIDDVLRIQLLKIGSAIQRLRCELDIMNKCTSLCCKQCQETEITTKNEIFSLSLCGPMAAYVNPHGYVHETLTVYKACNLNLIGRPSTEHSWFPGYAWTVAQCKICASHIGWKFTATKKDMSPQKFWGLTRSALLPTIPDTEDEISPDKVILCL
Assay: log2 fold change of degron read counts, EGFP-low vs EGFP+ sorted cells (limma voom), compound-induced degradation; higher = more compound-induced degradation of the degron-EGFP fusion; degrons are variants of IKZF1/3 zinc finger 2; compound dose not given here
Conditions: Jurkat, 18 h
Protocol: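 Pooled library of 8380 IKZF3 ZF2 degron mutants (positions 146-167 varied within the IKZF3 130-189 degron; only the varied core is printed, flanks not printed) fused to EGFP with IRES-mCherry, lentivirally expressed in Jurkat cells. mCherry+ cells were treated with one IMiD compound for 18 h (dose not stated) and FACS-sorted into EGFP-low and EGFP+ populations. Degron sequences were counted by NGS, and log2FC (EGFP-low vs EGFP+) was estimated by limma voom over 3 biological replicates.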

[1] = compound: compound 19 (5-tert-butyl-thalidomide)
[2] = compound: compound 22 (5-morpholino-thalidomide)
[3] = compound: compound 33 (diphenyl IMiD analogue)
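Further: pooled lentiviral library of zinc finger degron-EGFP fusions in mCherry-positive Jurkat cells, FACS-sorted after compound exposure, with degron abundance counted by next-generation sequencing.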

Q: Which “log2 fold change of degron read counts” value [1] does the source give for FSCNQCGRCFTQKGNLLRHIKL [46F_47S_49N_50Q_52G_53R_54C_55F_67L_, Q9UKT9] here?
A: -2.78

Q: What about the “log2 fold change of degron read counts” value [2] of the same sequence?
A: -2.88

Q: And the “log2 fold change of degron read counts” value [3]?
A: -2.83

Q: And the “log2 fold change of degron read counts” value (compound: thalidomide)?
A: -2.73

Q: For FNCPQCGADFTQKGNLLRHIKL [46F_47N_49P_50Q_52G_53A_54D_55F_67L_, Q9UKT9], which “log2 fold change of degron read counts” value [1] is on record?
A: -3.44

Q: What about the “log2 fold change of degron read counts” value [2] of the same sequence?
A: -3.57

Q: What about the “log2 fold change of degron read counts” value [3] of the same sequence?
A: -2.75

Q: And the “log2 fold change of degron read counts” value (compound: thalidomide)?
A: -3.69

Q: What does the source list for FFCNICGAEFTQKGNLLRHIKL [46F_47F_49N_50I_52G_53A_54E_55F_67L_, Q9UKT9]?
A: log2 fold change of degron read counts [1]: 1.77; log2 fold change of degron read counts [2]: 1.94; log2 fold change of degron read counts [3]: 0.373; log2 fold change of degron read counts (compound: thalidomide): -0.454

Q: How did the “log2 fold change of degron read counts” value [1] turn out when FSCPICGHQFTQKGNLLRHIKL [46F_47S_49P_50I_52G_53H_54Q_55F_67L_, Q9UKT9] was run?
A: -2.3

Q: And the “log2 fold change of degron read counts” value [2]?
A: -3.17

Q: And the “log2 fold change of degron read counts” value [3]?
A: -1.53

Q: And the “log2 fold change of degron read counts” value (compound: thalidomide)?
A: -1.82

Q: Which results are given for FSCNQCGRDFTQKGNLLRHIKL [46F_47S_49N_50Q_52G_53R_54D_55F_67L_, Q9UKT9]?
A: log2 fold change of degron read counts [1]: -3.12; log2 fold change of degron read counts [2]: -4.04; log2 fold change of degron read counts [3]: -2.59; log2 fold change of degron read counts (compound: thalidomide): -2.97

Q: LFCNQCGFNCTQKGNLLRHIKL [46L_47F_49N_50Q_52G_53F_54N_55C_67L_, Q9UKT9] was tested. Which “log2 fold change of degron read counts” value [1] did it give?
A: -1.81

Q: What about the “log2 fold change of degron read counts” value [2] of the same sequence?
A: -1.88

Q: What about the “log2 fold change of degron read counts” value [3] of the same sequence?
A: -1.92

Q: What about the “log2 fold change of degron read counts” value (compound: thalidomide) of the same sequence?
A: -1.45

Q: With FECNQCGAHFTQKGNLLRHIKL [46F_47E_49N_50Q_52G_53A_54H_55F_67L_, Q9UKT9] as the sequence, how does the “log2 fold change of degron read counts” value [1] read?
A: -2.49

Q: What about the “log2 fold change of degron read counts” value [2] of the same sequence?
A: -3.01

Q: What about the “log2 fold change of degron read counts” value [3] of the same sequence?
A: -2.49

Q: And the “log2 fold change of degron read counts” value (compound: thalidomide)?
A: -2.34

Q: FCCEICGAIFTQKGNLLRHIKL [46F_47C_49E_50I_52G_53A_54I_55F_67L_, Q9UKT9] was tested. Which “log2 fold change of degron read counts” value [1] did it give?
A: 1.48

Q: What about the “log2 fold change of degron read counts” value [2] of the same sequence?
A: 1.57

Q: And the “log2 fold change of degron read counts” value [3]?
A: 2.5

Q: And the “log2 fold change of degron read counts” value (compound: thalidomide)?
A: 1.97

Q: With FMCEICGAIFTQKGNLLRHIKL [46F_47M_49E_50I_52G_53A_54I_55F_67L_, Q9UKT9] as the sequence, how does the “log2 fold change of degron read counts” value [1] read?
A: -1.18

Q: What about the “log2 fold change of degron read counts” value [2] of the same sequence?
A: -0.577

Q: And the “log2 fold change of degron read counts” value [3]?
A: 2.14

Q: What about the “log2 fold change of degron read counts” value (compound: thalidomide) of the same sequence?
A: 0.96

Q: FQCEICGAIFTQKGNLLRHIKL [46F_47Q_49E_50I_52G_53A_54I_55F_67L_, Q9UKT9] was tested. Which “log2 fold change of degron read counts” value [1] did it give?
A: -0.255

Q: What about the “log2 fold change of degron read counts” value [2] of the same sequence?
A: 3.16

Q: What about the “log2 fold change of degron read counts” value [3] of the same sequence?
A: 2.84

Q: And the “log2 fold change of degron read counts” value (compound: thalidomide)?
A: 3.68

Q: What does the source list for FICDVCGASFTQKGNLLRHIKL [46F_47I_49D_50V_52G_53A_54S_55F_67L_, Q9UKT9]?
A: log2 fold change of degron read counts [1]: -1.49; log2 fold change of degron read counts [2]: 1.22; log2 fold change of degron read counts [3]: 0.774; log2 fold change of degron read counts (compound: thalidomide): 0.427

Q: What does the source list for FYCEVCGAHFTQKGNLLRHIKL [46F_47Y_49E_50V_52G_53A_54H_55F_67L_, Q9UKT9]?
A: log2 fold change of degron read counts [1]: 3.12; log2 fold change of degron read counts [2]: 3.62; log2 fold change of degron read counts [3]: 2.45; log2 fold change of degron read counts (compound: thalidomide): 0.916

Q: Which “log2 fold change of degron read counts” value [1] does the source give for FTCEVCGAHFTQKGNLLRHIKL [46F_47T_49E_50V_52G_53A_54H_55F_67L_, Q9UKT9] here?
A: -0.0867

Q: What about the “log2 fold change of degron read counts” value [2] of the same sequence?
A: 0.738

Q: What about the “log2 fold change of degron read counts” value [3] of the same sequence?
A: 1.47

Q: And the “log2 fold change of degron read counts” value (compound: thalidomide)?
A: 2.04

Q: For FVCEVCGAHFTQKGNLLRHIKL [46F_47V_49E_50V_52G_53A_54H_55F_67L_, Q9UKT9], which “log2 fold change of degron read counts” value [1] is on record?
A: -0.244

Q: What about the “log2 fold change of degron read counts” value [2] of the same sequence?
A: 1.53

Q: And the “log2 fold change of degron read counts” value [3]?
A: 1.35

Q: What about the “log2 fold change of degron read counts” value (compound: thalidomide) of the same sequence?
A: 1.87

Q: Which “log2 fold change of degron read counts” value [1] does the source give for FWCEVCGAHFTQKGNLLRHIKL [46F_47W_49E_50V_52G_53A_54H_55F_67L_, Q9UKT9] here?
A: 3.1

Q: And the “log2 fold change of degron read counts” value [2]?
A: 3.92

Q: And the “log2 fold change of degron read counts” value [3]?
A: 1.96

Q: And the “log2 fold change of degron read counts” value (compound: thalidomide)?
A: 0.936

Q: Which results are given for FRCEVCGAHFTQKGNLLRHIKL [46F_47R_49E_50V_52G_53A_54H_55F_67L_, Q9UKT9]?
A: log2 fold change of degron read counts [1]: -1.19; log2 fold change of degron read counts [2]: -1.13; log2 fold change of degron read counts [3]: 0.668; log2 fold change of degron read counts (compound: thalidomide): 0.202

Q: With FACEVCGAHFTQKGNLLRHIKL [46F_47A_49E_50V_52G_53A_54H_55F_67L_, Q9UKT9] as the sequence, how does the “log2 fold change of degron read counts” value [1] read?
A: 3.16

Q: And the “log2 fold change of degron read counts” value [2]?
A: 0.662

Q: And the “log2 fold change of degron read counts” value [3]?
A: 0.411

Q: What about the “log2 fold change of degron read counts” value (compound: thalidomide) of the same sequence?
A: -0.296

Q: For LVCEICGFGCTQKGNLLRHIKL [46L_47V_49E_50I_52G_53F_54G_55C_67L_, Q9UKT9], which “log2 fold change of degron read counts” value [1] is on record?
A: 1.26

Q: What about the “log2 fold change of degron read counts” value [2] of the same sequence?
A: 1.94

Q: And the “log2 fold change of degron read counts” value [3]?
A: 0.702

Q: And the “log2 fold change of degron read counts” value (compound: thalidomide)?
A: 2.41
